# Test results: paper PMC5540273 (PLoS ONE, 2017)
# Legend:
# Settings in all cases: concentration: 1 μM, replicates: in singlicate; n = 1
# MLK1 = test system: T1, MLK1
# T1 construct: gene MAP3K9
# MLK2 = test system: MLK2
# MLK3 = test system: MLK3
# MRCKA = test system: MRCKA
# MRCKB = test system: T2, MRCKB
# T2 construct: gene CDC42BPB
# MST1R = test system: MST1R
# MST1 = test system: T3, MST1
# T3 construct: gene STK4
# MST2 = test system: T4, MST2
# T4 construct: gene STK3
# MST3 = test system: T5, MST3
# T5 construct: gene STK24
# MST4 = test system: MST4
# MTOR = test system: MTOR
# MUSK = test system: MUSK
# MYLK2 = test system: MYLK2
# MYLK4 = test system: MYLK4
# MYLK = test system: MYLK
# MYO3A = test system: MYO3A
# MYO3B = test system: MYO3B
# NDR1 = test system: T6, NDR1
# T6 construct: gene STK38
# NDR2 = test system: NDR2
# NEK10 = test system: NEK10
# 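Note: KINOMEscan kinase panel screen.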
Structure (SMILES),%Inh (MLK1) [%],%Inh (MLK2) [%],%Inh (MLK3) [%],%Inh (MRCKA) [%],%Inh (MRCKB) [%],%Inh (MST1R) [%],%Inh (MST1) [%],%Inh (MST2) [%],%Inh (MST3) [%],%Inh (MST4) [%],%Inh (MTOR) [%],%Inh (MUSK) [%],%Inh (MYLK2) [%],%Inh (MYLK4) [%],%Inh (MYLK) [%],%Inh (MYO3A) [%],%Inh (MYO3B) [%],%Inh (NDR1) [%],%Inh (NDR2) [%],%Inh (NEK10) [%]
Cn1cc(-c2ccc3c(c2)CCN3C(=O)Cc2cc(F)cc(F)c2F)c2c(N)ncnc21 [GSK2634140],38,0,54,0,0,43,85,42,4,0,15,28,82,0,11,38,1,0,0,10
COc1cc(Nc2nccc(N3CCC(NC(=O)Nc4ccc5c(c4)OCO5)C3)n2)cc(OC)c1OC (centres unmarked) [GSK1379766],36,0,46,11,0,39,0,32,0,0,26,19,10,1,21,18,0,0,9,34
O=C(Nc1n[nH]c2nc(-c3cccc(O)c3)ccc12)C1CC1 [SB-711805],0,13,3,0,0,0,0,0,0,0,0,0,97.2,13,98.4,18,0,0,0,0
CC(C)(C)c1ccc(C(=O)Nc2cn3cc(-n4ccnc4)ccc3n2)cc1,18,0,0,28,0,28,7,3,0,0,10,1,18,2,0,0,0,8,7,0
Fc1cc(Cl)ccc1Nc1ccnc2cc(-c3ccc(CN4CCSCC4)o3)ccc12 [GW560106],14,0,13,0,4,31,30,0,0,0,6,0,13,0,38,38,0,12,31,15
CS(=O)(=O)c1cccc(CNc2nc(Nc3ccc4c(c3)CCC(=O)N4)ncc2C(F)(F)F)c1,99.7,93.9,96.4,0,0,1,0,11,0,25,62,12,16,0,7,0,0,58,0,0
COC(=O)Nc1nc2cc(Oc3ccc(NC(=O)Nc4cccc(SC)c4)cc3)ccc2[nH]1.Cl [GW697999],0,0,0,14,0,29,4,0,0,0,28,98.9,2,0,11,25,0,11,0,7
N#Cc1cnc2cc(-c3cnc(CNCCN4CCOCC4)s3)ccc2c1Nc1ccc(Oc2ccccc2)cc1 [GW664114],78,17,83,9,0,86,20,12,34,18,12,3,0,13,6,55,48,14,0,4
Cc1ccc(O)cc1Nc1ccnc2cc(-c3ccc(CN4CCCCC4)o3)ccc12 [GW557777],2,0,2,0,0,5,0,0,17,0,0,3,0,2,9,4,0,0,4,0
Cc1cc(-c2ccnc(Nc3cccc(C#N)c3)n2)cc(C)c1O [GSK1440913],66,0,36,5,0,0,0,9,6,9,7,25,76,100,13,0,0,10,12,20
